# Experimental data: PubChem BioAssay (EPA / NIEHS)
# Where a structure was tested more than once in an assay, its records may differ in their call. Active and inactive are the calls of the source. The calls were made as follows: active = hit-call score of the fitted dose curve at least 0.9, where 1 is the maximum; inactive = score below 0.9.
# Read-out: Tissue Factor, F3 (gene 2152)
# Test: BSK_LPS_TissueFactor: BioMAP Diversity Plus: LPS Assay for Tissue Factor Biomarker Activity (AID 2283084)
# Conditions: primary human HUVEC with PBMC; actives raise or lower the signal
# Protocol: BSK_LPS is a cell-based, multiplexed-readout assay that uses umbilical vein endothelium and peripheral blood mononuclear cells, a human vascular primary cell co-culture, with measurements taken at 24 hours after chemical dosing in a 96-well plate.BSK_LPS_TissueFactor is an assay component measured in the BSK_LPS assay. It measures CD142 Tissue Factor antibody related to regulation of gene expression using ELISA technology.Data from the assay component BSK_LPS_TissueFactor was analyzed into 1 assay endpoint. This assay endpoint, BSK_LPS_TissueFactor, was analyzed with bidirectional fitting relative to DMSO as the negative control and baseline of activity. Using a type of binding reporter, gain or loss-of-signal activity can be used to understand changes in the signaling as they relate to the gene F3. Furthermore, this assay endpoint can be referred to as a primary readout, because this assay has produced multiple assay endpoints where this one serves a signaling function. To generalize the intended target to other relatable targets, this assay endpoint is annotated to the cytokine intended target family, where the subfamily is coagulation factor.
# The levels of cell surface (or secreted, indicated by the prefix "s") biomarker endpoints were measured by ELISA. Overt cytotoxicity to cells in confluent adherent cultures (all systems other than the BT system) was assessed by measuring total protein levels using sulforhodamine B (SRB) staining in parallel cultures at the time of biomarker measurements, indicated as SRB endpoints. For proliferation assays for adherent cell types, individual cell types are cultured at sub-confluence and relative cell numbers quantified by SRB staining at time points optimized for each system (48 h: 3C and CASM3C systems; 72 h: BT and HDF3CGF systems; 96 h: SAg system). SRB was performed by staining cells with 0.1% SRB after fixation with 10% TCA and reading wells at 560 nm.Viability and proliferation of PBMC (T cells) was quantified by Alamar Blue reduction for the SAg and BT systems. For PBMC viability (referred to as PBMC Cytotoxicity within the assay endpoint names), cells were plated (75,000/well in a 96-well plate) and then chemical samples added for 1 h before addition of activators, SEB and TSST-1 (20 ng/mL final concentration each). Cells were incubated for 90 h. Then, Alamar Blue (20 uL/well) (Invitrogen, Cat DAL1100) was added for 6 h, and the plates were read with a fluorescence microplate reader at 546/580 nm (excitation/emission). For PBMC proliferation, cells were plated and activated as above but incubated for only 16 h prior to addition of Alamar Blue. Plates were read after 6 h.
Compound,outcome,AC50
CCOc1ccc2[nH]cc(C(=O)NCc3ccccc3)c(=O)c2n1,inactive,
NC(N)=O,inactive,
Cc1nccn1-c1ccc(Sc2cccc(C3(C(N)=O)CCOCC3)c2)cc1,inactive,
CCCCCCOC(=O)CC(CC(=O)OCCCCCC)(OC(=O)CCC)C(=O)OCCCCCC,inactive,
Cc1cccc(O)c1C,inactive,
c1ccc2cc3ccccc3cc2c1,inactive,
COCc1nnc(-c2ccc[n+]([O-])c2)n1-c1c(Cl)c(Cl)cc2[nH]c(=O)c(=O)[nH]c12,inactive,
CCCc1ccccc1,inactive,
c1ccc2ncccc2c1,inactive,
CCCCOC(=O)c1ccccc1,inactive,
CCCCCCCCN(C)C,inactive,
CNC(C)=O,inactive,
O=c1[nH]cnc2c1ncn2[C@H]1CC[C@@H](CO)O1,inactive,
FC(F)=C(F)C(F)(F)C(F)(F)C(F)(F)C(F)(F)C(F)(F)C(F)(F)F,inactive,
Cn1c(=O)c2[nH]cnc2n(C)c1=O,inactive,
Cc1nc(-c2ccccn2)ncc1C(=O)Nn1cc(C)c2cc(F)ccc21,inactive,
CCc1cccc(CC)c1N,inactive,
NC(=O)N(O)[C@@H]1COc2cc(OCc3ccccc3)ccc21,inactive,
c1ccc(C(O[C@@H]2CCCN(CCc3ccc4c(c3)OCO4)C2)c2ccccc2)cc1,inactive,
OC(O)(C(F)C(O)(O)C(F)(F)F)C(F)(F)F,inactive,308 nM (active)

Compound,outcome,AC50
OCc1c[nH]c2ccccc12,inactive,
CC(=O)c1ccccc1,inactive,
FC(F)C(F)(F)COCC1CO1 (stereo not given),inactive,
OCC(CO)(CO)CO,inactive,
CCc1ccc(O)c(C(C)(C)C)c1,inactive,
NNC(=O)c1ccncc1,inactive,
OCc1ccccc1,inactive,
OC[C@H]1O[C@@H]2O[C@H]3[C@H](O)[C@@H](O)[C@@H](O[C@H]4[C@H](O)[C@@H](O)[C@@H](O[C@H]5[C@H](O)[C@@H](O)[C@@H](O[C@H]6[C@H](O)[C@@H](O)[C@@H](O[C@H]7[C@H](O)[C@@H](O)[C@@H](O[C@H]1[C@H](O)[C@H]2O)O[C@@H]7CO)O[C@@H]6CO)O[C@@H]5CO)O[C@@H]4CO)O[C@@H]3CO,inactive,
C=CN1CCCC1=O,inactive,
CCCOc1ccc(S(=O)(=O)N2CCN(CC)CC2)cc1-c1nc2c(CC)n(Cc3ccccn3)nc2c(=O)[nH]1,inactive,
OC(Cn1cncn1)(Cn1cncn1)c1ccc(F)cc1F,inactive,
CCCC(CCC)C(=O)O,inactive,
CCCCCOC(C)=O,inactive,
CCn1nc(C)c2c1C(=O)NCC(c1ccc(O)cc1)=N2,inactive,
OC[C@H]1O[C@@](CO)(O[C@H]2O[C@H](CO)[C@@H](O)[C@H](O)[C@H]2O)[C@@H](O)[C@@H]1O,inactive,
Cn1cc[nH]c1=S,inactive,
CC1(C)C(=O)N(Cl)C(=O)N1Cl,inactive,
O=C(NO)C1(NS(=O)(=O)c2ccc(Oc3ccc(F)cc3)cc2)CCOCC1,inactive,
OCCOCCOCCO,inactive,
